Experimental data from PubChem BioAssay (EPA / NIEHS).
Inconclusive results are not listed. Calls of active or inactive are those of the source. Rule for the calls: active = hit-call score of the fitted dose curve at least 0.9, where 1 is the maximum; inconclusive = response in the unintended direction; inactive = score below 0.9.

read-out: Cytochrome P450 2B6 (Homo sapiens) (UniProt P20813); experiment: CLD_CYP2B6_24hr: CellzDirect (CLD) Gene Expression Assay for xenobiotic metabolism (CYP2B6) at 24 hours (AID 2283686)
Method: CLD_24hr is a cell-based, multiplexed-readout assay that uses hepatocyte, a human liver primary cell, with measurements taken at 24 hours after chemical dosing in a 96-well plate.CLD_CYP2B6_24hr is one of 16 assay component(s) measured or calculated from the CLD_24hr assay. It is designed to make measurements of mRNA induction, a form of inducible reporter, as detected with chemiluminescence signals by Quantitative Nuclease Protection Assay (qNPA) technology.Data from the assay component CLD_CYP2B6_24hr was analyzed at the endpoint, CLD_CYP2B6_24hr, in the positive analysis fitting direction relative to DMSO as the negative control and baseline of activity. Using a type of inducible reporter, gain-of-signal activity can be used to understand changes in the reporter gene as they relate to the gene CYP2B6. Furthermore, this assay endpoint can be referred to as a primary readout. To generalize the intended target to other relatable targets, this assay endpoint is annotated to the cyp intended target family, where subfamily is xenobiotic metabolism.
Human hepatocyte cultures were treated daily for two consecutive days with fresh dosing solutions containing appropriate concentrations of the 320 ToxCast chemicals (chemical identities were blinded to CellzDirect and other ToxCast collaborators), vehicle control (0.2% DMSO), and positive control inducers as summarized in Table 1. Due to the large number of treatment groups and chemicals examined, the ToxCast chemicals were divided into two groups (spanning two independent cultures of hepatocytes from separate donor preparations (Hu778: ToxCast plates 1 and 2; Hu776: ToxCast plates 3 and 4). Each preparation of human hepatocyte cultures was treated with respective vehicle control, medium only control, set of six positive controls/reference chemicals for the five hepatic receptor pathways, and a subset of eight of the ToxCast chemicals (indoxacarb, pyrithiobac-sodium, norflurazon, cyhalofop-butyl, methomyl, thiram, acetochlor, and propiconazole). These replicate data, coupled with internal replicates designed within the blinded ToxCast chemical library, provided additional data to evaluate interindividual differences between hepatocyte preparations and their potential impact on chemical profiles.Cell morphology and integrity were evaluated using phase-contrast microscopy as an indicator of hepatocyte cell health (Tyson & Green, 1987). Cultures for each treatment group (i.e., media, vehicle [0.2% DMSO], positive control inducers [multiple concentrations], and the ToxCast chemicals [multiple concentrations]) were observed and cell morphology was assessed relative to vehicle control cultures at each harvest time point (0, 6, 24, or 48 h). […] Images were evaluated at the conclusion of the study to assess changes in cell integrity and account for the effects of chemical exposure on uncharacteristic changes in concentration-dependent gene expression profiles. The results from these determinations of apparent cytotoxicity were annotated (yes/no) alongside the corresponding qNPA data for reference.At the conclusion of each treatment period, hepatocyte cultures (96-well) were washed with 1 volume of HBSS, lysed by addition of 25 ul ArrayPlate lysis buffer (HTG, Tucson, AZ), and 70 ul/well of Denaturation Oil, denatured by incubation at 95C for 10 min, and frozen at approximately -70C until analysis by nuclease protection assay (qNPA) (Roberts et al., 2007). For qNPA analysis, cell lysates were thawed at 50C for approximately 30 min, qNPA probes were added, and samples were incubated at 95C for 10 min to begin the detection process by denaturing the target RNA, dissociating the duplexes and secondary structure hybridization. At the conclusion of the hybridization period, S1 nuclease reagent was added to each sample to digest all nonprotected nucleotides at 50C for 60-90 min. […]

| SMILES | outcome | AC50 |
| --- | --- | --- |
| COC(=O)c1ccccc1CS(=O)(=O)NC(=O)Nc1nc(OC)cc(OC)n1 | inactive |  |
| CC[C@H](C)[C@H]1O[C@]2(C=C[C@@H]1C)C[C@@H]1C[C@@H](C/C=C(\C)[C@@H](O[C@H]3C[C@H](OC)[C@@H](O[C@H]4C[C@H](OC)[C@@H](O)[C@H](C)O4)[C@H](C)O3)[C@@H](C)/C=C/C=C3\CO[C@@H]4[C@H](O)C(C)=C[C@@H](C(=O)O1)[C@]34O)O2 (tested in a mixture with another compound) |  | 3970 nM (active) |
| Cc1cc(C)nc(NC(=O)NS(=O)(=O)c2ccccc2C(=O)OC2COC2)n1 | inactive |  |
| N#Cc1c(Cl)c(Cl)c(Cl)c(C#N)c1Cl | inactive |  |
| O=[N+]([O-])/N=C1\NCCN1Cc1ccc(Cl)nc1 | inactive |  |
| CCC(C)(NC(=O)c1cc(Cl)c(C)c(Cl)c1)C(=O)CCl (stereo not given) |  | 3970 nM (active) |
| O=S(=O)(O)C(F)(F)C(F)(F)C(F)(F)C(F)(F)C(F)(F)C(F)(F)C(F)(F)C(F)(F)F | inactive |  |
| CCOCN(C(=O)CCl)c1c(C)cccc1CC |  | 2050 nM (active) |
| CCC(C)Nc1c([N+](=O)[O-])cc(C(C)(C)C)cc1[N+](=O)[O-] (stereo not given) |  | 3630 nM (active) |
| O=C(O)C(F)(F)C(F)(F)C(F)(F)C(F)(F)C(F)(F)C(F)(F)C(F)(F)F | inactive |  |
| CC1(C)C(C=C(Cl)Cl)C1C(=O)OC(C#N)c1ccc(F)c(Oc2ccccc2)c1 (stereo not given) | inactive |  |
| CC(C)(C)C(O)/C(=C\c1ccc(Cl)cc1Cl)n1cncn1 (stereo not given) |  | 621 nM (active) |
| C#CCN1C(=O)COc2cc(F)c(N3C(=O)C4=C(CCCC4)C3=O)cc21 |  | 20000 nM (active) |
| COP(=S)(OC)Oc1ccc([N+](=O)[O-])cc1 |  | 5280 nM (active) |
| Clc1ccccc1-c1nnc(-c2ccccc2Cl)nn1 |  | 9.29 nM (active) |
| CNC(=O)CSP(=S)(OC)OC | inactive |  |
| CCC(C)(C)C(=O)OC1=C(c2ccc(Cl)cc2Cl)C(=O)OC12CCCCC2 | inactive |  |
| CC(C)(C)C(O)C(Oc1ccc(Cl)cc1)n1cncn1 (stereo not given) |  | 2510 nM (active) |
| COc1nn(CSP(=S)(OC)OC)c(=O)s1 |  | 1970 nM (active) |
| O=C(O)COc1ccc(Cl)cc1Cl | inactive |  |

| SMILES | outcome | AC50 |
| --- | --- | --- |
| Oc1cc(Cl)ccc1Oc1ccc(Cl)cc1Cl | inactive |  |
| CNC(=O)/C=C(\C)OP(=O)(OC)OC |  | 0.497 nM (active) |
| CNC(=O)Oc1ccccc1OC(C)C |  | 1600 nM (active) |
| O=[N+]([O-])c1c(Cl)c(Cl)c(Cl)c(Cl)c1Cl |  | 4020 nM (active) |
| COC(=O)c1ccccc1S(=O)(=O)NC(=O)Nc1nc(C)nc(OC)n1 | inactive |  |
| CCc1ccc(C(=O)NN(C(=O)c2cc(C)cc(C)c2)C(C)(C)C)cc1 |  | 2190 nM (active) |
| CCOC1Oc2ccc(OS(C)(=O)=O)cc2C1(C)C (stereo not given) |  | 3120 nM (active) |
| Cc1[nH]c(=O)n(C(C)(C)C)c(=O)c1Cl | inactive |  |
| COc1cc(OC)nc(NC(=O)NS(=O)(=O)c2cc(NC=O)ccc2C(=O)N(C)C)n1 | inactive |  |
| O=S1OCC2C(CO1)C1(Cl)C(Cl)=C(Cl)C2(Cl)C1(Cl)Cl (stereo not given) |  | 2560 nM (active) |
| O=C(NC(=O)c1c(F)cccc1F)Nc1ccc(OC(F)(F)C(F)OC(F)(F)F)c(Cl)c1 (stereo not given) | inactive |  |
| CCCN(CCOc1c(Cl)cc(Cl)cc1Cl)C(=O)n1ccnc1 |  | 1890 nM (active) |
| CCS(=O)(=O)c1cccnc1S(=O)(=O)NC(=O)Nc1nc(OC)cc(OC)n1 | inactive |  |
| OCCOc1ccccc1 | inactive |  |
| COC(=O)c1ccccc1S(=O)(=O)NC(=O)N(C)c1nc(C)nc(OC)n1 | inactive |  |
| O=C(O)CCCOc1ccc(Cl)cc1Cl | inactive |  |
| COP(=S)(OC)Oc1ccc(SC)c(C)c1 |  | 20000 nM (active) |
| Oc1ccc(Cl)cc1Cc1ccccc1 | inactive |  |
| CC(C)N(C(=O)COc1nnc(C(F)(F)F)s1)c1ccc(F)cc1 |  | 7160 nM (active) |
| COP(=O)(OC)OC=C(Cl)Cl | inactive |  |
